{"source": "PubChem BioAssay AID1628", "about": "(Sanford-Burnham Center for Chemical Genomics, 2009)", "note": "In all, about 190,000 compounds went through this assay and about 930 (0.49%) were called active.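 Rule for the calls: active = z-score of insulin promoter reporter brightness in nuclei below -3 at 5 µM, with at least 500 cells counted; inconclusive = wells with under 500 cells, flagged as toxic or sparse; inactive = the rest.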 The list shows a part of the results. Measured potencies and affinities stand elsewhere."}
{"experiment": "insulin promoter down-regulators in MIN6 cells, imaging, high-content screening, mouse beta cells (AID 1628)", "conditions": "MIN6 insulin promoter GFP reporter, at 5 µM, stronger effect = lower value"}
{"molecule": "COc1cccc(NC(=O)CSc2nncn2N)c1", "z-score": "0.29 (inactive)"}
{"molecule": "COc1ccc2c(c1)NC(c1ccc(N(C)C)cc1)c1cccn1-2", "note": "(configuration not stated)", "z-score": "12 (inactive)"}
{"molecule": "COc1ccc(/C(O)=C/c2nc3ccc(C(=O)NCCc4cccc(C)c4)cc3[nH]c2=O)cc1OC", "z-score": "4.75 (inactive)"}
{"molecule": "COC(=O)c1cn(NC(=O)/C=C/c2cc(OC)ccc2OC)c(=O)c2ccccc12", "z-score": "-3.15 (active)"}
{"molecule": "CN(C)c1ccc(/C=C/c2ccc3ccccc3n2)cc1", "z-score": "7.29 (inactive)"}
{"molecule": "Clc1cccc(-c2cc3nc4c(c(N5CCNCC5)n3n2)CCCC4)c1", "z-score": "-0.83 (inactive)"}
{"molecule": "CNC(=O)c1ccc(-c2sc3nc(N4CCOCC4)c4c(c3c2N)CC(C)(C)OC4)o1", "z-score": "3.23 (inactive)"}
{"molecule": "O=C(COC(=O)c1cc(S(=O)(=O)N2CCOCC2)ccc1O)NCC1CCCO1", "note": "(configuration not stated)", "z-score": "3.77 (inactive)"}
{"molecule": "CCOc1ccccc1CNC(=O)c1cn(C)c(=O)c2c1c1ccccc1n2C", "z-score": "1.59 (inactive)"}
{"molecule": "CN(C)C(=S)N=Nc1[nH]c2ccccc2c1O", "z-score": "-5.59 (active)"}
{"molecule": "CC(C)(C)NC(=O)NC(=O)CN1CCCc2ccccc21", "z-score": "2.02 (inactive)"}
{"molecule": "S=C(Nc1ccc(Nc2ccccc2)cc1)Nc1ccccn1", "z-score": "-3.32 (active)"}
{"molecule": "CCOC(=O)c1c(NC(=O)c2ccccc2)sc2c1CCc1ccccc1-2", "z-score": "-5.18 (active)"}
{"molecule": "COc1cc2c(cc1OC)-c1nncn1C(C)(C)C2", "z-score": "3.76 (inactive)"}
{"molecule": "COc1cc2c3nnc(-c4ccc(F)cc4)c-3cn(Cc3ccccc3)c2cc1OC", "z-score": "3.81 (inactive)"}
{"molecule": "OC(CNCC1CCCO1)COc1ccc(OCC(O)CNCC2CCCO2)cc1", "note": "(configuration not stated)", "z-score": "1.04 (inactive)"}
{"molecule": "CN1/C(=C\\C=C(/C#N)C(=O)Nc2ccc(Cl)cc2)C(C)(C)c2ccccc21", "z-score": "8.8 (inactive)"}
{"molecule": "Cc1cc(NC(=S)N(Cc2ccc(Br)cc2)Cc2ccc(C(=O)O)cc2)ccc1Cl", "z-score": "3.8 (inactive)"}
{"molecule": "CCN(CC)c1ccc(/C=C(\\C#N)c2nc(-c3cccs3)c(NC(C)=O)s2)cc1", "z-score": "16.9 (inactive)"}
{"molecule": "CCOC(=O)c1sc(NC(=O)c2sccc2C)cc1C", "z-score": "3.1 (inactive)"}
{"molecule": "C#CCOCCOCCOCCNc1nc(N2CCN(C(=O)[C@H](CCCCN)n3cc(CCCC)nn3)CC2)nc(N2CCN(C(=O)[C@H](CCCCN)n3cc(CCCC)nn3)CC2)n1", "z-score": "-4.64 (active)"}
{"molecule": "CCC(C)(C)n1nnnc1C(c1cccc(C#N)c1)N1CCN(c2cccc(C)c2C)CC1", "note": "(configuration not stated)", "z-score": "-3.1 (active)"}
{"molecule": "O=c1c(N2CCOCC2)c(N2CCOCC2)c1=O", "z-score": "3.02 (inactive)"}
{"molecule": "N#CCCn1cc(C(CC(=O)c2ccc(Br)cc2)C(=O)O)c2ccccc21", "note": "(configuration not stated)", "z-score": "-4.89 (active)"}
{"molecule": "c1ccc2c(c1)oc1c(N3CCN(Cc4ccc5c(c4)OCO5)CC3)ncnc12", "z-score": "-6.44 (active)"}
{"molecule": "N#C/C(=C/c1ccc(-c2ccc(S(N)(=O)=O)cc2)o1)c1nc2ccccc2s1", "z-score": "16.5 (inactive)"}
{"molecule": "COCCn1c(C)cc(C(=O)CSc2ncnc3sc4c(c23)CCC4)c1C", "z-score": "-8.03 (active)"}
{"molecule": "CC(C)c1cccc(O)c(=O)c1", "z-score": "-0.46 (inactive)"}
{"molecule": "N#C/C(=C/c1ccc(O)c([N+](=O)[O-])c1)C(=O)Nc1ccccc1", "z-score": "1.31 (inactive)"}
{"molecule": "CCOc1cc(/C=N/NC(N)=O)cc(Br)c1OCc1ccccc1F", "z-score": "-5.46 (active)"}
{"molecule": "Cc1nc(Cl)c2c(n1)NC1=C(O2)C(=O)CCC1", "z-score": "-4.1 (active)"}
{"molecule": "CCCN1CC=C2C(C#N)=C(N)C(C#N)(C#N)C(c3cccc(OC)c3OC)C2C1", "note": "(configuration not stated)", "z-score": "8.86 (inactive)"}
{"molecule": "Cc1ccc2nc(/C(C#N)=C\\c3ccc(N4CCOCC4)o3)[nH]c2c1", "z-score": "15.9 (inactive)"}
{"molecule": "CN1CCN(CC(=O)Nc2sc3c(c2C#N)CCC(C(C)(C)C)C3)CC1", "note": "(configuration not stated)", "z-score": "-3.27 (active)"}
{"molecule": "COc1ccc(CCNC(=S)Nc2ccc(C)cc2C)cc1", "z-score": "-3.98 (active)"}
{"molecule": "O=[N+]([O-])c1ccc2c(c1)C(N1CCOCC1)/C(=C/COc1ccc3ccccc3c1Br)O2", "note": "(configuration not stated)", "z-score": "-5.36 (active)"}
{"molecule": "CCCN1C(=O)/C(=C/C=C2\\N(CC)c3ccccc3C2(C)C)SC1=S", "z-score": "12.5 (inactive)"}
{"molecule": "CC1(C)Cc2c(C#N)c(SCC(=O)c3ccccc3)nc(N3CCOCC3)c2CO1", "z-score": "-3.99 (active)"}
{"molecule": "CCN(CC)CCCOC(=O)C(c1ccccc1)c1ccccc1", "z-score": "0.01 (inactive)"}
{"molecule": "COc1cc([C@@H]2[C@H]3CNCC=C3C(C#N)=C(N)C2(C#N)C#N)ccc1OC(C)C", "z-score": "3.59 (inactive)"}
{"molecule": "Cc1cc(/C=N/n2cnnc2)c(C)n1-c1cccc(C(=O)O)c1", "z-score": "4.18 (inactive)"}
{"molecule": "COCc1c(C(=O)OCC(=O)c2c(N)n(CC(C)C)c(=O)n(C)c2=O)oc2ccccc12", "z-score": "-4.37 (active)"}
{"molecule": "CCOC(=O)N1CCC(N2Cc3cccc(C(=O)N4CCN(c5cccc(C)c5C)CC4)c3C2=O)CC1", "z-score": "2.62 (inactive)"}
{"molecule": "Nc1c(C(=O)N/N=C/c2cccnc2)oc2nc(-c3ccccc3)cc(-c3ccco3)c12", "z-score": "4.08 (inactive)"}
{"molecule": "Cc1ccc(N=C2NC(=O)/C(=C/c3cn(C)c4ccccc34)S2)cc1C", "z-score": "3.02 (inactive)"}
{"molecule": "O=C(C1CC1)N1CCC(c2nc(-c3ccc(S(=O)(=O)NCC4CCCO4)cc3)no2)CC1", "note": "(configuration not stated)", "z-score": "-7.53 (active)"}
{"molecule": "CCOC(=O)N1CCN(/C=C(\\C#N)c2nc3ccccc3s2)CC1", "z-score": "3.47 (inactive)"}
